# Source: PubChem BioAssay
# VACV mCherry inh: inhibitors of vaccinia virus infection (mCherry reporter signal); actives 0.63% (n = 310,000); Potency, µM (doses to about 36.5 µM), inactives show top-dose activity change, negative = inhibition, most hits filed as inhibitors; AID 720579; Vaccinia virus mCherry reporter infection, fluorescence; calls by dose curve; tested in A549 cells; note: potency is the fitted concentration of half-maximal effect; nearly all actives have a fitted effect of over 35% in size
# FMDV antiviral: antivirals against foot and mouth disease virus; Potency, µM (top dose mostly 57.9 µM), for inactives: at the top dose activity change, negative = inhibition, actives largely listed as inhibitors; actives 1.2% (n = 410,000); FMDV antiviral cell-based qHTS; calls by dose curve; tested in HEK293T cells; note: read-out not given here; potency is the fitted concentration of half-maximal effect; nearly all actives have a fitted effect of over 45% in size
# HCV inh: blocks hepatitis C virus; Huh7.5.1 HCVcc-Cre infection, luciferase reporter, 44 h; Potency, µM (doses to about 41.8 µM), for inactives: at the highest dose activity change, negative = inhibition, actives largely listed as inhibitors; actives 3.4% (n = 340,000); active = well fitted inhibition curve with a large enough effect; inconclusive = small, poorly fitted or top-dose-only effect, or another doubt; inactive = no such curve, though single readings can be large or run the other way; note: potency is the fitted concentration of half-maximal effect
#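 HCVcc-Cre virus at an moi near 0.5 was added right after compound to cells cultured 4 h from seeding (1,000 cells/well). Luciferase activity was determined 44 h later, 15 min after substrate addition at RT.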
# Vaccinia Venus: vaccinia inhibition (Venus reporter); Vaccinia virus Venus reporter expression, fluorescence; Potency, µM (highest dose often 36.5 µM), for inactives: top-dose activity change, negative = inhibition, usual class: inhibitors; actives 0.46% (n = 330,000); AID 720580; calls by dose curve; tested in A549 cells; note: potency is the fitted concentration of half-maximal effect; nearly all actives have a fitted effect of over 30% in size
# HCMV inh: human cytomegalovirus inhibition | HFF cells, HCMV-luciferase reporter, 72 h; stronger effect = lower value | actives 4.5% (n = 410,000) | activity change, negative = inhibition, % at 57.5 µM | AID 1259415; in the data active = activity change below about -60%; inconclusive = no clear call, values can overlap the other calls; inactive = above about -39%
#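 Human foreskin fibroblasts infected with luciferase-reporter HCMV at MOI 1 PFU/cell, compounds at two doses. Luciferase measured 72 h post infection; normalized to buffer-only basal and Salinomycin (10uM) controls.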
# * = called active by the depositor; i = inactive; ? = inconclusive; nt = no result given; + = active, no number; ! = repeats disagree; [ ] = dose if it differs, or a comment. This is a sample that favours compounds with a hit; in the whole collection about 7.3% have one here. % is set by controls: 0 for no effect and ±100 for the full control effect.
SMILES,VACV mCherry inh,FMDV antiviral,HCV inh,Vaccinia Venus,HCMV inh
CCOc1ccc(C(=O)NCc2cccs2)cc1,nt,65%,-8%,nt,65
COc1ccc(/C(N)=N/OC(=O)CC2CCCCC2)cc1,-20%,58%,-4%,1%,-34
CN1CCN(S(=O)(=O)c2ccc(NC(=O)c3csc4ccccc34)cc2)CC1,nt,6%,10µM*,nt,134
Cc1ccc(S(=O)(=O)N2CCN(c3ncccn3)CC2)cc1C,-5%,-19%,-3%,-14%,4
CCOC(=O)c1c(C)[nH]c(C)c1C(=O)COC(=O)c1cccc(S(=O)(=O)N(CC)CC)c1,?,-10%,?,-28%,-26
CCN1C(=O)/C(=C/C=C2\C=CN(CC)c3ccccc32)SC1=S,-11%,13µM*,?,5%,-23
COc1ccc(C2=NCC(C)n3nc4ccccc4c32)cc1 (stereo not drawn),nt,nt,nt,nt,9
CCN(CC)S(=O)(=O)c1ccc(NC(=O)c2ccc3c(=O)n4c(nc3c2)CCCCC4)cc1,?,28µM*,nt,?,-93*
Cc1[nH]nc2c1C(c1ccccn1)N(c1ccc(Br)cc1)C2=O (stereo not drawn),nt,-20%,-9%,nt,-66*
Cc1ccc2cc(NC(=O)C3(C)CCN3C(C)C)ccc2n1 (stereo not drawn),i,-10%,nt,-23%,-7
CC(=O)C(C(C)=O)c1c(Cl)c(O)c(O)c2c(C(=O)c3ccccc3)coc12,i[1.46 µM],?,10µM*,?,-107*
O=C(CCS(=O)(=O)c1ccc(Cl)cc1)N1CCN(c2ccc(F)cc2)CC1,nt,-25%,17%,nt,-4
CCCC(c1nnnn1CS(=O)(=O)c1ccc(C)cc1)N1CCN(CC)CC1 (stereo not drawn),i,4%,18%,-16%,5
CC(=O)N1CCCc2cc(S(=O)(=O)N3CCC(C(=O)Nc4cccc(Cl)c4C)CC3)ccc21,9%,0%,nt,-2%,-13
CCN(c1ccccc1)S(=O)(=O)c1ccc2[nH]cc(C(=O)NCc3ccc(C)cc3)c(=O)c2c1,-19%,-6%,nt,-18%,-1
COc1ccc(C2SCCN2S(=O)(=O)c2ccc(F)cc2)cc1OC (stereo not drawn),-14%,?,2%,-8%,-19
CCOc1ncccc1C(=O)N1CCN(c2cc(Cl)ccc2C)CC1,?,?,?,-27%,-19
Cn1c(CO)c(-c2ccccc2)c2cc([N+](=O)[O-])ccc21,?,-10%,10µM*,?,-37
COc1cccc(C(Nc2ccccc2)c2ccc3ccc(C)nc3c2O)c1 (stereo not drawn),7.1µM*,-8%,nt,?,-36
Cn1c(C=O)c(C#Cc2ccccc2)c2ccccc21,?,-1%,7.9µM*,?,21
CN(Cc1ccccc1)C(=O)c1[nH]cnc1C(=O)NCc1ccccc1,-13%,-4%,-27%,-12%,-61*
CC(C)(C)c1ccc(C(=O)Nc2ccc(N3CCOCC3)cc2)cc1,-16%,nt,1.8µM*,-30%,-78*
CCOC(=O)Cn1c(S(=O)(=O)Cc2ccc(F)cc2)nc(-c2ccccc2)c1-c1ccccc1,?,-3%,?,-13%,-78*
Cn1c(=O)c2c(nc(CN3CCc4ccccc4C3)n2Cc2ccccc2)n(C)c1=O,-26%,?,13µM*,-15%,-19
NC(=O)c1cc(N)ccc1N1CCCC1,13%,-19%,28%,31%,44
SMILES,VACV mCherry inh,FMDV antiviral,HCV inh,Vaccinia Venus,HCMV inh
CO/N=C1\CCCc2c(C(=O)NN)sc(SC)c21,-3%[7.34 µM],-9%,11%,2%[7.34 µM],-66*
CC(C)[C@H](NC(=O)N1c2ccccc2NC(=O)[C@@H]1C(C)C)C(=O)N1CCC(C(=O)O)CC1,-5%,5%,32µM*,-5%,40
Nc1ccn(C2C=CC(CO)O2)c(=O)n1 (stereo not drawn),nt,nt,nt,nt,6
CC(C)(O)CC[C@@H](O)[C@](C)(O)C1CC[C@@]2(O)C3=CC(=O)[C@]4(O)C[C@@H](O)[C@@H](O)C[C@]4(C)C3CC[C@]12C (stereo partly drawn),-10%,-9%,13%,-9%,-4
CCC(Cn1nnc2ccccc2c1=O)NC(=O)Nc1cc(OC)cc(OC)c1 (stereo not drawn),-9%,-20%,nt,4%,12
COc1cccc(C2c3c(C)nn(-c4ccc([N+](=O)[O-])cc4)c3N=C3C(=O)Nc4ccccc4N32)c1 (stereo not drawn),3%,0%,?,-3%,-21
CC(=O)N1c2ccc(S(=O)(=O)N3CCC(C(=O)Nc4cccc(F)c4)CC3)cc2CC1C (stereo not drawn),-14%,?,?,-17%,-61*
CSc1nnc(CNC(=O)c2cccc3ccccc23)n1-c1ccccc1C,-6%,1%,nt,1%,nt
